High-throughput results (PubChem BioAssay)
ATXN2 expr inh: ATXN2 expression inhibition. HEK-293 ATXN2-luciferase reporter, luminescence, 24 h. Potency, µM (series often up to 57 µM), without a hit: at the highest dose activity change, negative = inhibition, most hits filed as inhibitors. 0.72% of 360,000 active; further: on the % scale 0 is the no-effect control and ±100 the full control effect; nearly all actives have a fitted effect of over 55% in size
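qHTS (up to 57 uM final) was run with 24 h compound exposure of reporter cells at 37 °C. Each well was multiplexed: SteadyGlo luminescence measured ATXN2-luciferase expression after a fluorogenic Gly-Phe-AFC viability readout (25 uM final).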
HT1080-NT tox: kills 2HG-producing HT-1080-NT fibrosarcoma cells; HT-1080-NT fibrosarcoma viability, CellTiter-Glo ATP luminescence, 48 h; Potency, µM (doses to about 46.1 µM), without a hit: at the top dose activity, negative = less viability, usual class: cytotoxic; 1.6% of 360,000 active;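 further: NT is the 2HG producing partner of a matched IDH1 knockdown line; 0% = DMSO-treated cells and -100% = media-only wells without cells; nearly all actives have a fitted effect of over 55% in size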
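Read-out is CellTiter-Glo luminescence after 10 minutes at room temperature, following 48 hours' compound treatment of HT-1080-NT cells (750 cells/well, RPMI, 5% FBS, 37 degrees C).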
TGFb SMAD3 inh: TGF-b pathway inhibition | HepG2 CAGA-GFP TGF-b/SMAD3 reporter, GFP fluorescence, 18 h; TGF-beta stimulated, 500 pg/mL final | Potency, µM (doses to about 46.1 µM), for the others: top-dose activity, negative = inhibition, most hits filed as inhibitors | 1.2% of 410,000 active; further: on the % scale 0 is the no-effect control and ±100 the full control effect; nearly all actives have a fitted effect of over 65% in size
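Inhibition was scored as loss of TGF-beta-induced (500 pg/mL final, 18 hours, 37 degrees C) GFP in HEPG2 cells carrying a CAGA-GFP reporter, in DMEM with 1% FBS. Well GFP was summed per cell; Activity was normalised to unstimulated and stimulated DMSO wells, then concentration-response fitting.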
HT1080 IDH1KD tx: HT-1080 IDH1 knockdown cell toxicity (counter line). HT-1080 IDH1 knockdown viability, ATP luminescence, 48 h. Potency, µM (highest dose often 46.1 µM), for the others: at the highest dose activity, negative = toxicity, usual class: cytotoxic. 2% of 360,000 active. AID 686971;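 further: 0% = DMSO wells and -100% = cell-free medium wells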
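Luminescent ATP read-out (CellTiter-Glo, 10 min at room temperature) after 48 h compound exposure at 37 °C gave viability of IDH1-knockdown HT-1080 cells. Activity was normalised to DMSO and cell-free wells, then fitted as concentration-response curves.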
ATXN viability: cell viability loss in ATXN counter-screen; S2 cells (HEK-293 line with an ATXN2-luciferase reporter) viability, CellTiter-Fluor protease fluorescence, 24 h; 0.49% of 400,000 active; Potency, µM (doses to about 56.7 µM), actives largely listed as cytotoxic; further: nearly all actives have a fitted effect of over 40% in size
HepG2 viability: HepG2 cytotoxicity, counter-screen for TGF-b inhibitors | AID 588856 | Potency, µM (titrated, usually from 46.1 µM), without a hit: at the top dose activity change, negative = cytotoxicity, hits mostly cytotoxic | 0.76% of 410,000 active | HepG2 CAGA-GFP viability, ATP luminescence, 18 h
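HepG2 CAGA-GFP cells (1000/well, DMEM with 1% FBS) received compound, then TGF-beta at 500 pg/mL final, and were incubated 18 hours at 37 degrees C. Viability was read by CellTiter-Glo luminescence. Media-only wells were set as complete cell-killing and DMSO as no toxicity.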
Numbers without * were called inactive; i = inactive; ? = inconclusive; / = no result shown; ! = not active in a repeat; [ ] = another dose, or the depositor's remark. Sampled rows, rich in hits. Any-hit rate of the full collection: about 3.8%. The call rests on the fitted dose curve; in most records, active means well fitted curve in the direction sought with a large enough effect; inconclusive means small, poorly fitted or top-dose-only effect, or another doubt; inactive means no such curve, though single readings can be large; an effect the other way counts as inactive or inconclusive. Potency means the concentration at half of the fitted maximal effect.

SMILES	ATXN2 expr inh	HT1080-NT tox	TGFb SMAD3 inh	HT1080 IDH1KD tx	ATXN viability	HepG2 viability
COc1cccc(N2CCN(C(=O)c3cnn(-c4ccc(C)cc4C)c3C3CCN(C(=O)OC(C)(C)C)CC3)CC2)c1	?	/	?	/	?	-11%
COc1ccc(Cl)cc1-c1cc(C(=O)NCc2cccc(Cl)c2)[nH]n1	?	?	?	?	?	-24%
CC(C)(C)C1CCC2(CC1)C(C#N)=C(SCC(=O)Nc1ccccc1)NC(=O)C2C#N (stereo not drawn)	?	15µM*	7.1µM*	?	?	10µM*
Cc1cc(C)c2c(c1)OC(=O)CC2c1ccc2c(c1)OCO2 (stereo not drawn)	10%	11%	-14%	3%	i	11%
O=C1c2cccnc2C(=O)N1c1nc(-c2ccccc2)cs1	/	/	2%	/	/	-4%
COc1ccc(-c2ccc(=O)n(CC(=O)Nc3ccc(N(C)C)cc3)n2)cc1	20%	/	-6%	/	i	-1%
CCOC(=O)CN1CCCC1=O	12%	/	/	/	i	/
CCCN1CNc2c(c(=O)[nH]c(=S)n2CCc2cc(C)ccc2C)C1	/	4%	/	14%	/	/
Cc1cc([N+](=O)[O-])nn1Cc1ccc(C(=O)N/N=C/c2ccc(F)cc2)cc1	-16%	-4%	0%	-7%	i	-23%
O=C1NC2(CCC3(CC2)OCCO3)NN1c1ccccc1	-22%	6.5µM*	-3%	7.3µM*	i	-26%
COc1ccc(N2C3=C(CC4=C2CC(C)(C)CC4=O)C(=O)CC(C)(C)C3)cc1	16µM*	7.1µM*	?	?	i	16µM*
O=C(c1ccccc1)C(c1ccccc1)[n+]1csc2ccccc21 (stereo not drawn)	/	/	?	/	/	2%
Cc1cnc(Nc2ccc(CN3CCOCC3)cc2)nc1Nc1cccc(S(=O)(=O)NC(C)(C)C)c1	-9%	/	/	/	/	/
Cc1ccc(NC(=O)/C=C/c2ccco2)nc1	34%	0.046µM*	-12%	0.0058µM*	i	-3%
COc1cc(/C=C2\SC(N)=NC2=O)ccc1O	?	?	?	18µM*	?	-1%
C/C=C(\C)C(=O)NCCN1C2=NC[C@H](Cc3ccccc3)N2C[C@@H]1Cc1ccc(OC)cc1	-12%	-7%	-7%	0%	i	-18%
C=C(C)[C@@H]1CC[C@]2(C)CC[C@]3(C)[C@H](CC[C@@H]4[C@@]5(C)CC[C@H](O)C(C)(C)[C@H]5CC[C@]43C)[C@@H]12	5%	/	/	/	/	/
Cc1ccccc1NC(=O)c1nc(S(C)(=O)=O)ncc1Cl	/	15µM*	16µM*	15µM*	/	-119%
CCN(CC)C(=O)C1=C(C)N(Cc2ccc(C(C)(C)C)cc2)C(=O)C(CC(=O)NCCCCc2ccccc2)C1 (stereo not drawn)	?	?	14µM*	?	/	-58%
Cc1ccc2[nH]c3c(c2c1)CN(C(=O)CC1(c2ccccc2)CC(=O)N(Cc2cccnc2)C1=O)CC3 (stereo not drawn)	/	/	/	/	i	/
Cc1ccc(C(=O)Nc2ncc(Cc3ccc(SC(F)F)cc3)s2)cc1	-7%	1.8µM*	?	2.6µM*	?	1%
COC(=O)C1=C(C(=O)OC)[C@@H]2N(C)c3ccc(OC)cc3[C@@]23C[C@@H](C(=O)OC)N(C(=O)c2ccc(Br)cc2)C3=N1	?	23µM*	?	?	?	-29%
COc1ccc(/C=C/C(=O)c2ccc3c4c(cccc24)CC3)cc1OC	16µM*	?	?	16µM*	i	-56%
CCOC(=O)N1CCN(c2ncc3c(n2)CC(c2ccc(OC)c(OC)c2)CC3=O)CC1 (stereo not drawn)	-7%	/	1%	/	i	6%
O=C(Nc1cccc(S(=O)(=O)N2CCCC2)c1)c1ccc(Cl)nc1	?	?	-17%	6.5µM*	i	2%
SMILES	ATXN2 expr inh	HT1080-NT tox	TGFb SMAD3 inh	HT1080 IDH1KD tx	ATXN viability	HepG2 viability
COc1ccc(-c2sc3ccc(N4CCOCC4)cc3c2C#CCO)cc1	28µM*	-18%	?	?	?	-47%
COC(=O)c1ccccc1C(=O)NCC1Cc2cc(-c3nc(C)cnc3C)ccc2O1 (stereo not drawn)	/	/	/	/	i	/
CCCCn1c(SCC(=O)Nc2ccc(NC(C)=O)cc2)nc2ccccc2c1=O	-13%	-15%	-7%	-4%	i	-25%
COc1ccc(OC)c(Nc2cc(-c3ccccc3)nc(N)n2)c1	2%	1.5µM*	-3%	1.5µM*	?	-11%
Cc1nn(-c2ccccc2)c(C)c1/C=N/Nc1nc2ccccc2[nH]1	-9%	?	?	18µM*	?	-46%
O=C(Cc1ccccc1)N(Cc1cccnc1)c1nc2c(Cl)cccc2s1	/	/	-27%	/	/	-6%
COc1ccc(-c2n[nH]c(C)c2-c2ccc(Cl)cc2)c(O)c1OC	-13%	-25%	-7%	?	i	18µM*
COC(=O)c1ccc(-n2c(C)cc(-c3csc(NC(=O)c4ccc(S(=O)(=O)N(C)C)cc4)n3)c2C)cc1	-1%	7%	?	9%	i	13µM*
Cc1cc(F)ccc1N1CCC(N2CCN(C(C)C)C(CCO)C2)CC1 (stereo not drawn)	-7%	-3%	-22%	-10%	i	-42%
CCOc1ccccc1-c1cc(C(=O)N/N=C/c2ccc3c(c2)OCO3)c2ccccc2n1	45%	-7%	-3%	-21%	i	4%
COc1ccc2c(c1)c1ccc3c(c1n2C)C(=O)C=CC3=O	/	-2%	?	-5%	i	-22%
CC(C)c1cc2c(c(O)c1O)[C@@]13CCCC(C)(C)C1CC2OC3=O (stereo partly drawn)	?	-29%	13µM*	?	?	-28%
CCCN1CCCc2cc(CN(CCCN3CCOCC3)C(=O)Nc3ccc(Cl)c(Cl)c3)ccc21	0%	/	?	/	10µM*	-37%
C[C@H]1O[C@@H](O[C@H]2[C@@H](O)C[C@H](O[C@H]3[C@@H](O)C[C@H](O[C@H]4CC[C@@]5(C)[C@H](CC[C@@H]6[C@@H]5C[C@@H](O)[C@]5(C)[C@@H](C7=CC(=O)OC7)CC[C@]65O)C4)O[C@@H]3C)O[C@@H]2C)C[C@H](O)[C@@H]1O	0.32µM*	0.23µM*	?	0.037µM*	?	-56%
CCN1CCOC(=O)C1CC(=O)Nc1cc(Cl)ccc1OC (stereo not drawn)	3%	/	?	/	i	-3%
O=C(N/N=C\c1cn[nH]c1-c1ccc(Cl)cc1)c1cccs1	/	-15%	10µM*	-12%	i	-87%
CCc1nc2ccc(C(=O)NCCCn3ccnc3)cn2c1N(C)Cc1cc2ccccc2s1	-20%	21µM*	5%	?	i	-17%
